PubChem BioAssay (Tox21)
“And” between values parts separate entries of the source, which are not always exact repeats. Equal entries are not always repeated. Inconclusive results are not listed. A call without a number means that no potency is given here. A number with no mark means an inactive call. The source made the active and inactive calls. Unless noted, calls come from the whole dose curve; as a rule, active = well fitted curve in the direction sought with a large enough effect in the repeat runs; inconclusive = weak or mixed curves; inactive = no such curve, though single readings can be large; an effect the other way counts as inactive or inconclusive.

What was measured:
[1] = qHTS assay to identify aromatase inhibitors - cell viability counter screen (AID 743084);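 note: cells stimulated with testosterone during compound exposure; nearly all actives have a fitted effect of over 55% in size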
[2] = target: Aryl hydrocarbon receptor (Homo sapiens) (UniProt P35869); assay: qHTS assay to identify small molecule that activate the aryl hydrocarbon receptor (AhR) signaling pathway (AID 743085); note: nearly all actives have a fitted effect of over 15% in size; note: potency is the fitted concentration of half-maximal effect;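 for activation: HG2L7.5c1 human HepG2 liver cells with stably integrated DRE-driven firefly reporter; series mostly up to about 70 µM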
Outline: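 Compounds were tested in HepG2 hepatocellular carcinoma cells harbouring a stably integrated luciferase gene under control of 20 DREs. Increased reporter signal after 24 h treatment at 37C was taken as AhR activation.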

[3] = qHTS assay to identify small molecule that activate the aryl hydrocarbon receptor (AhR) signaling pathway - cell viability counter screen (AID 743086);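 note: HepG2 liver cells carrying the AhR DRE luciferase reporter; series mostly up to about 70 µM; nearly all actives have a fitted effect of over 45% in size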
Outline: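 HepG2-AhR-luc (HG2L7.5c1) cells, 4000/well, were preincubated 5 h at 37C, exposed to compound in qHTS format for 24 hr at 37C, then given CellTiter-Fluor for 30 min; viability was read as fluorescence in the reporter wells.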

[4] = target: Peroxisome proliferator-activated receptor gamma (Homo sapiens) (UniProt P37231); assay: qHTS assay to identify small molecule agonists of the peroxisome proliferator-activated receptor gamma (PPARg) signaling pathway (AID 743094; active = well fitted activation curve with a large enough effect in the signal ratio in the repeat runs, not every such curve was filed as active; the % refers to the signal ratio)
Outline: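 HEK293H PPARg-bla cells, 5 h settle at 37C/5% CO2; compound (DMSO) 17 h, 37C; B/G FRET substrate 1 h RT; fluorescence intensity read-out. qHTS format.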

[5] = target: Peroxisome proliferator-activated receptor gamma (Homo sapiens) (UniProt P37231); assay: qHTS assay to identify small molecule antagonists of the peroxisome proliferator-activated receptor gamma (PPARg) signaling pathway (AID 743191; calls by dose curve; note: nearly all actives have a fitted effect of over 30% in size; note: potency is the fitted concentration of half-maximal effect; for ratio activity, negative = inhibition: series mostly up to about 63 µM)
Outline: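 GeneBLAzer PPARg UAS-bla HEK293H cells carrying a UAS-driven beta-lactamase reporter were plated at 3000 cells/well, preincubated 5 h at 37C, then given compound for 17 h at 37C; LiveBLAzer B/G FRET substrate was read after 1 h at room temperature.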

[6] = qHTS assay to identify small molecule antagonists of the peroxisome proliferator-activated receptor gamma (PPARg) signaling pathway - cell viability counter screen (AID 743194); conditions: Potency: co-treated with 50 nM rosiglitazone unless noted; note: nearly all actives have a fitted effect of over 55% in size
Outline: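 PPARg-UAS-bla HEK293H cells were plated, rested 5 h at 37 C, then treated with compounds plus rosiglitazone (50 nM final) for 17 h at 37 C; viability was then read by CellTiter-Glo luminescence after 30 min at room temperature.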

[7] = qHTS assay for small molecule agonists of the antioxidant response element (ARE) signaling pathway (AID 743202; active = well fitted activation curve with a large enough effect in the signal ratio in the repeat runs, not every such curve was filed as active; the % refers to the signal ratio)
Outline: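 Steps: seed ARE-bla HepG2 cells (2,000/well); incubate 5 h at 37 C; add compounds by pin tool; incubate 16 h at 37 C; add FRET substrate; read fluorescence after 2 h at RT.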

[8] = qHTS assay for small molecule agonists of the antioxidant response element (ARE) signaling pathway - cell viability counter screen (AID 743203; calls by dose curve; note: nearly all actives have a fitted effect of over 55% in size)
Outline: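 Luminescence read-out (CellTiter-Glo, 30 min at room temperature) measured cell viability in the same wells as the ARE beta-lactamase reporter. HepG2 ARE-bla cells were treated with compounds for 16 hrs at 37C/5% CO2.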

[9] = qHTS assay for small molecule activators of the heat shock response signaling pathway - cell viability counter screen (AID 743209); note: nearly all actives have a fitted effect of over 50% in size
Outline: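 HSE-bla HeLa; 1500 cells/well; overnight 37 C, 5% CO2; compound 5 h 37 C; LiveBLAzer B/G substrate 2.5 h RT; CellTiter-Glo 30 min RT; luminescence.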

[10] = qHTS assay for small molecule activators of the heat shock response signaling pathway (AID 743210; active = well fitted activation curve with a large enough effect in the signal ratio in the repeat runs, with a control signal flat, not every such curve was filed as active; the % refers to the signal ratio;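 note: HeLa cells with beta-lactamase reporter driven by heat shock elements; series mostly up to about 63 µM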)
Outline: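 Activation of heat shock element-controlled beta-lactamase expression is measured in HeLa cells by LiveBLAzer FRET fluorescence, with compound exposure lasting 5 h at 37 C and substrate loading 2.5 h at room temperature.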

Peroxisome proliferator-activated receptor gamma (Homo sapiens), sequence (P37231 whole entry, looked up): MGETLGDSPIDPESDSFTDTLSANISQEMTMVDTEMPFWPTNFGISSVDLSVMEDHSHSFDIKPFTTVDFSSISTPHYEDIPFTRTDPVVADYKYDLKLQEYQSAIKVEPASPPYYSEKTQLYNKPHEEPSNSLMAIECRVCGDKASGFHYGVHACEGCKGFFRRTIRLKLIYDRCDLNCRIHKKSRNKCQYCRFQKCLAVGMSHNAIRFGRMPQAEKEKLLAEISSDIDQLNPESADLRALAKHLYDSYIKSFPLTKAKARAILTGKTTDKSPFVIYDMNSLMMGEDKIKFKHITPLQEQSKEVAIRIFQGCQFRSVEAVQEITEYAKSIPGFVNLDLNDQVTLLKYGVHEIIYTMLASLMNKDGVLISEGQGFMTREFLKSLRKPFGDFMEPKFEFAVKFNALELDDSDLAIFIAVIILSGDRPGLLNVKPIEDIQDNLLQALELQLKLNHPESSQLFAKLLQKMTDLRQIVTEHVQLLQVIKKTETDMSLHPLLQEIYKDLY
Aryl hydrocarbon receptor (Homo sapiens), sequence (P35869 whole entry, looked up): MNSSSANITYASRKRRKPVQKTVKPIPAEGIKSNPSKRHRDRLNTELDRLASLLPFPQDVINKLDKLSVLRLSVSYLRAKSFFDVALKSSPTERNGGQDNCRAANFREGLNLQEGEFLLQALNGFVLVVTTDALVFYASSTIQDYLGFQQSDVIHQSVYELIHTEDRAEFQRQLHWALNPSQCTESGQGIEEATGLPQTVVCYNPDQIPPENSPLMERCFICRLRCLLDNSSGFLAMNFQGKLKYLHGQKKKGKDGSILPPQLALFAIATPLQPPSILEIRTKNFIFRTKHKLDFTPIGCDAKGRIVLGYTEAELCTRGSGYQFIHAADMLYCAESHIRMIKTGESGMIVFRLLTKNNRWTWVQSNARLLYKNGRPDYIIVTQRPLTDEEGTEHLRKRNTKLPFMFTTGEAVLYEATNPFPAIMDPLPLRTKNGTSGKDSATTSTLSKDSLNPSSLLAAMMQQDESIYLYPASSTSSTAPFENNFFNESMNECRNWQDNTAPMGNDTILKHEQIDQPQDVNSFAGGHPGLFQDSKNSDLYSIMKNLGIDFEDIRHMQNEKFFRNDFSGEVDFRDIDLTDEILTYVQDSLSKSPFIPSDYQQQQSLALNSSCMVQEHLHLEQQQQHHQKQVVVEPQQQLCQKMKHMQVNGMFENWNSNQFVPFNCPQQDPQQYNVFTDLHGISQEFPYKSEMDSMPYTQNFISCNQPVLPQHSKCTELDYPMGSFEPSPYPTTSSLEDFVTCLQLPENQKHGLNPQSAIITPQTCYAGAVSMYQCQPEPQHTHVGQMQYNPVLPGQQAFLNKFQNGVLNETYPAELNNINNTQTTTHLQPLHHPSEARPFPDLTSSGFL

Structure (SMILES) | Potency [1] | Potency [2] | Potency [3] | Potency [4] | Potency [5] | Potency [6] | Potency [7] | Potency [8] | Potency [9] | Potency [10] | ratio activity, negative = inhibition [5]
CN1CCCC1=O | inactive | inactive | inactive | inactive | inactive | inactive | inactive | inactive | inactive | inactive | 
CC(=O)OC(C)(C)C1CC=C(C)CC1 (centres undefined) | inactive | inactive | inactive | inactive | inactive | inactive |  | inactive | inactive | inactive | 
CCc1cccc(O)c1 | inactive | inactive | inactive | inactive | inactive | inactive |  | inactive | inactive | inactive | 
COc1cc(NC(=O)CC(C)=O)c(OC)cc1Cl | inactive | 24.4 µM (active) and 686 nM (active) | inactive | inactive | 19.5 µM (active) | inactive |  | inactive | inactive | inactive | 
OCC(O)CS (centres undefined) | inactive | inactive | inactive | inactive | inactive | inactive |  | inactive | inactive | inactive | 
O=C(Cl)c1ccc(C(=O)Cl)cc1 | inactive | inactive | inactive | inactive | inactive | inactive |  | inactive | inactive | inactive | 
OCC(CO)(CO)CO | inactive | inactive | inactive | inactive | inactive | inactive |  | inactive | inactive | inactive | 
O=C1O[C@H]([C@H](O)CO)C(O)=C1O | inactive | inactive | inactive | inactive | inactive | inactive |  | inactive | inactive |  | 
O=C(O)C1=NN(c2ccc(S(=O)(=O)O)cc2)C(=O)C1 | inactive | inactive | inactive | inactive | inactive | inactive |  | inactive | inactive | inactive | 
CC(C)c1ccc(C(C)C)cc1 | inactive | inactive | inactive | inactive | inactive | inactive | inactive | inactive | inactive | inactive | 
OCc1ccc(Cl)cc1Cl | inactive | inactive | inactive | inactive | inactive | inactive | inactive | inactive | inactive | inactive | 
CC1(C)C(=O)N(Cl)C(=O)N1Cl | inactive | inactive | inactive | inactive | inactive | inactive | inactive | inactive | inactive | inactive | 
O=C1CCCCCCCCCCC1 | inactive | inactive | inactive | inactive | inactive | inactive |  | inactive | inactive | inactive | 
NC(=O)NC(N)=O | inactive | inactive | inactive | inactive | inactive |  |  | inactive | inactive | inactive | 
Cc1ccncc1 | inactive | inactive | inactive | inactive | inactive | inactive | inactive | inactive | inactive | inactive | 
CCCCC(CC)COC(=O)c1ccc(C(=O)OCC(CC)CCCC)cc1 (centres undefined) | inactive | inactive | inactive | inactive | inactive | inactive | inactive | inactive | inactive | inactive | 
CC1=CC(=O)CC(C)(C)C1 | inactive | inactive | inactive | inactive | inactive | inactive |  | inactive | inactive |  | 
CC(=O)C(C)C | inactive | inactive | inactive | inactive | inactive | inactive |  | inactive | inactive | inactive | 
CCCOC(=O)NCCCN(C)C | inactive | inactive | inactive | inactive | inactive | inactive |  | inactive | inactive |  | 
N#CCC(=O)O | inactive | inactive | inactive | inactive | inactive | inactive | inactive | inactive | inactive | inactive | 
Cc1ccc(C(C)C)cc1 | inactive | inactive | inactive | inactive | inactive | inactive | inactive | inactive | inactive | inactive | 
C1CCCNCC1 | inactive | inactive | inactive | inactive | inactive | inactive |  | inactive | inactive | inactive | 
Cc1ccccc1C=O | inactive | inactive | inactive | inactive | inactive | inactive | inactive | inactive | inactive | inactive | 
CN=C(NC#N)NCCSCc1nc[nH]c1C | inactive | inactive | inactive | inactive | inactive | inactive |  | inactive | inactive | inactive | 
CCCCCNCCCCC | inactive | inactive | inactive | inactive | inactive | inactive | inactive | inactive | inactive | inactive | 
CCCN(CCC)C(=O)SCC | inactive | inactive | inactive | inactive | inactive | inactive |  | inactive | inactive | inactive | 

Structure (SMILES) | Potency [1] | Potency [2] | Potency [3] | Potency [4] | Potency [5] | Potency [6] | Potency [7] | Potency [8] | Potency [9] | Potency [10] | ratio activity, negative = inhibition [5]
Cc1ccccc1Cl | inactive | inactive | inactive | inactive | inactive | inactive | inactive | inactive | inactive | inactive | 
C[n+]1ccn(CCO)c1 | inactive | inactive | inactive | inactive | inactive | inactive | inactive | inactive | inactive |  | 
NC(=O)c1ncn([C@@H]2O[C@H](CO)[C@@H](O)[C@H]2O)n1 | inactive | inactive | inactive | inactive | inactive | inactive | inactive | inactive | inactive | inactive | 
Cc1ccc(Cl)cc1 | inactive | inactive | inactive | inactive | inactive | inactive |  | inactive | inactive | inactive | 
Cc1cccc(C)c1[N+](=O)[O-] | inactive | inactive | inactive | inactive | inactive | inactive |  | inactive | inactive | inactive | 
CC(=O)OC/C=C(\C)CCC=C(C)C | inactive | inactive | inactive | inactive | inactive | inactive |  | inactive | inactive | inactive | 
O=C1OC(=O)c2c(Cl)c(Cl)c(Cl)c(Cl)c21 | inactive | inactive | inactive | inactive | inactive | inactive | inactive | inactive | inactive | inactive | 
NC(N)=S | inactive | inactive | inactive | inactive | inactive | inactive | inactive | inactive | inactive |  | 
O=Cc1ccc(CO)o1 | inactive | inactive | inactive | inactive | inactive | inactive |  | inactive | inactive | inactive | 
CC(=O)Nc1ccc(CC(=O)O)cc1 | inactive | inactive | inactive | inactive | inactive | inactive |  | inactive | inactive | inactive | 
CC(O)CNCC(C)O (centres undefined) | inactive | inactive | inactive | inactive | inactive | inactive |  | inactive | inactive | inactive | 
Cc1cc(C)c(O)c(C)c1 | inactive | inactive | inactive | inactive | inactive | inactive | inactive | inactive | inactive | inactive | 
O=[N+]([O-])c1cc(C(F)(F)F)ccc1Cl | inactive | inactive | inactive |  | inactive | inactive | inactive | inactive | inactive | inactive | 
OC1CCCCC1 | inactive | inactive | inactive |  | inactive | inactive |  | inactive | inactive | inactive | 
CCCOCC(C)O (centres undefined) | inactive | inactive | inactive |  | inactive | inactive | inactive | inactive | inactive | inactive | 
C=C1C[C@]23C[C@@]1(O)CC[C@H]2[C@@]12C=C[C@H](O)[C@@](C)(C(=O)O1)[C@H]2[C@@H]3C(=O)O | inactive | inactive | inactive |  | inactive | inactive |  | inactive | inactive |  | 
CC/C=C(\C(=O)N[C@@H]1C(=O)N2C(C(=O)OCOC(=O)C(C)(C)C)=C(COC(N)=O)CS[C@H]12)c1csc(N)n1 | inactive | inactive | inactive |  | inactive | inactive |  | inactive | inactive | inactive | 
CCCCCCCCCCCC(=O)N(C)CC(=O)O | inactive | inactive | inactive |  |  | inactive |  | inactive | inactive | inactive | 4.34% [at 5.95 µM]
Cc1ncc(CO)c(CO)c1O | inactive | inactive | inactive |  | inactive | inactive | inactive | inactive | inactive | inactive | 
CC1(C)[C@@H](O[C@H]2O[C@H](C(=O)O)[C@@H](O)[C@H](O)[C@H]2O[C@@H]2O[C@H](C(=O)O)[C@@H](O)[C@H](O)[C@H]2O)CC[C@]2(C)[C@H]3C(=O)C=C4[C@@H]5C[C@@](C)(C(=O)O)CC[C@]5(C)CC[C@@]4(C)[C@]3(C)CC[C@@H]12 | inactive | inactive | inactive |  |  | inactive | inactive | inactive | inactive |  | 
C[Si](C)(C)N[Si](C)(C)C | inactive | inactive | inactive |  | inactive | inactive | inactive | inactive | inactive | inactive | 
C=CC(=O)NCOCCCC | inactive | inactive | inactive | inactive |  | inactive |  | inactive | inactive | inactive | 
Oc1ccc(Cc2ccccc2O)cc1 | inactive | inactive | inactive | inactive | inactive |  |  | inactive | inactive | inactive | 
OC[C@H]1O[C@@H](Oc2ccc(O)cc2)[C@H](O)[C@@H](O)[C@@H]1O | inactive | inactive | inactive |  | inactive | inactive | inactive | inactive | inactive | inactive | 
COc1c(Cl)ccc(Cl)c1C(=O)O | inactive | inactive | inactive |  | inactive | inactive | inactive | inactive | inactive | inactive | 
Cc1nnc(NS(=O)(=O)c2ccc(N)cc2)s1 | inactive | inactive | inactive |  | inactive | inactive | inactive | inactive | inactive | inactive | 
